In PubChem BioAssay (NCATS):
Where “and” joins values, the source holds several entries; their conditions need not be identical. Identical values can stand only once. Records with an inconclusive call do not appear. Calls of active or inactive are those of the source. The call rests on the fitted dose curve.

biological target: Bile acid receptor (Homo sapiens) (UniProt Q96RI1); test: qHTS assay for small molecule agonists of farnesoid X receptor signaling (AID 588527); settings: HEK293T FXR-UAS-bla, beta-lactamase ratio, 16 h; activation: hits give high values;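 further: series mostly up to about 77 µM; 0% = vehicle basal and 100% = reference agonist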
Sequence (Q96RI1 whole entry, looked up): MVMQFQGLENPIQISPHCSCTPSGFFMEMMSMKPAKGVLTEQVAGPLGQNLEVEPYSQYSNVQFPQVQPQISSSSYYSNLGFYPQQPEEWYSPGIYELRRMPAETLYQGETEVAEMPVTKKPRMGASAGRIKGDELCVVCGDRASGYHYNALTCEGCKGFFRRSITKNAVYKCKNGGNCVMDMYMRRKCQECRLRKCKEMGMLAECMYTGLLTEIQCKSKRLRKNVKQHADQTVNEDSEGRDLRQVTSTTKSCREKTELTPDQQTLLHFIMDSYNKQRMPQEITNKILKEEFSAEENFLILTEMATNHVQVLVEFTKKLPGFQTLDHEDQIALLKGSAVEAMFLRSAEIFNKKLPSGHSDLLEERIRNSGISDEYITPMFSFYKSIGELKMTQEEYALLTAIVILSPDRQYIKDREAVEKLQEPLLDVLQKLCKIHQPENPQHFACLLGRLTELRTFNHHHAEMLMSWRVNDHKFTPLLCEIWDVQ
How it was run: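 FXR-UAS-bla HEK293T, 10% dialyzed FBS; cpds up to 92 uM titration, 16 h 37 C; CCF4 dye 2 h RT; fluorescence. Normalized to chenodeoxycholic acid 100 uM (100%) and DMSO (0%); Hill fit gives EC50, efficacy.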

Structure (SMILES)	activation
Nc1ccc(N=Nc2ccccc2)c(N)c1	-2.91% (inactive)
Nc1c(N=Nc2ccc(S(=O)(=O)CCOS(=O)(=O)O)cc2)c(S(=O)(=O)O)cc2cc(S(=O)(=O)O)c(N=Nc3ccc(S(=O)(=O)CCOS(=O)(=O)O)cc3)c(O)c12	4.58% (inactive)
CCC(C)O (centres undefined)	0.0237% (inactive)
CCCCCCC(O)CCCCCCCCCCC(=O)O (centres undefined)	3.12% (inactive)
Cc1ccc(CO)cc1	-3.46% (inactive)
O=C(O)c1c(Cl)cccc1Cl	2.87% (inactive)
Cc1cc(C)c(N)cc1C	-1.7% (inactive)
CC(C)(c1cc(Br)c(O)c(Br)c1)c1cc(Br)c(O)c(Br)c1	3.15% (inactive) and 6.79% (inactive) and 4.84% (inactive)
CCCCCCCCCCCCCCCCCC(=O)OC[C@@H](O)[C@H]1OC[C@H](O)[C@H]1O	5.18% (inactive)
CC(C)OC(=O)c1ccccc1C(=O)OC(C)C	0.429% (inactive)
CN(C)c1nc(=O)n(C2CCC(O)CC2)c(=O)n1C (centres undefined)	2.83% (inactive)
CC(C=O)Cc1ccc(C(C)(C)C)cc1 (centres undefined)	0.434% (inactive) and 1.86% (inactive)
CSc1ccc(Cl)cc1	-0.0441% (inactive)
CCCCOCCOCCOCCCC	-0.244% (inactive)
Cc1ccccc1C(N)=O	2.86% (inactive)
CC(N)CN (centres undefined)	-2.35% (inactive)
CC(CCC(=O)O)(c1ccc(O)cc1)c1ccc(O)cc1	-2.09% (inactive) and 0.383% (inactive)
CO/N=C1\C[C@]2(C[C@@H]3C[C@@H](C/C=C(\C)C[C@@H](C)/C=C/C=C4\CO[C@@H]5[C@H](O)C(C)=C[C@@H](C(=O)O3)[C@]45O)O2)O[C@H](/C(C)=C/C(C)C)[C@H]1C	6.07% (inactive)
CCCCOCCOCCOC(=O)CCCCC(=O)OCCOCCOCCCC	3.42% (inactive)
CC(=O)c1c(C)c([N+](=O)[O-])c(C(C)(C)C)c([N+](=O)[O-])c1C	1.55% (inactive)

Structure (SMILES)	activation
CCNc1cc(O)ccc1C	2% (inactive)
O=C1OC(=O)c2c(Cl)c(Cl)c(Cl)c(Cl)c21	-0.745% (inactive) and 3.66% (inactive)
CCOCCOCC	-1.11% (inactive)
CCCC/C=C\CCCCCCCCO	-5.44% (inactive)
O=C(O)c1ccc(Cl)c(Cl)c1	-2.87% (inactive)
CC(=O)OC(C(=O)c1ccccc1)c1ccccc1 (centres undefined)	-3.38% (inactive)
CCCCCCCCCCCCc1ccccc1	3.31% (inactive)
CCCC(C)CO (centres undefined)	1.08% (inactive)
CCCCCCCCCc1ccccc1	2.7% (inactive)
COc1cc(Cl)c(OC)cc1N	-0.889% (inactive)
C(=C/c1ccccc1)/c1ccccc1	-2.54% (inactive)
Cc1ccc2oc(=O)ccc2c1	0.64% (inactive) and 1.95% (inactive)
CCCCCCCCC1CO1 (centres undefined)	0.755% (inactive)
O=C(O)CNC(=O)c1ccc([N+](=O)[O-])cc1	1.14% (inactive)
O=C(O)C(Oc1ccc(Cl)cc1)Oc1ccc(Cl)cc1	-1.96% (inactive)
O=[N+]([O-])c1cccc(Cl)c1Cl	-2.65% (inactive) and -2.56% (inactive)
C[C@]12CCC(=O)C=C1CC[C@@H]1[C@@H]2[C@@H](O)C[C@]2(C=O)[C@@H](C(=O)CO)CC[C@@H]12	1.4% (inactive)
CCCCN(CCO)CCCC	-4.1% (inactive)
O=C1C=CCCC1	-1.48% (inactive)
